PubChem BioAssay (Tox21)
Records with an inconclusive call do not appear. Where a call stands in place of a potency, no number is given. Unmarked numbers belong to inactive results. Calls of active or inactive are those of the source. Calls follow the shape of the full dose curve.

Biological target: Beta-2 adrenergic receptor (Homo sapiens) (UniProt P07550)
Experiment: Adrenergic beta2 receptor (ADRB2) small molecule agonists, cell-based qHTS assay (AID 1963593);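 as to activation: CHO cells stably overexpressing human ADRB2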
Outline: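 CHO cells stably over-expressing ADRB2 were plated overnight at 37C, then dosed with compounds plus a stimulation mix containing 100uM IBMX and 25uM Ro-20-1724 for 0.5hr at room temperature. cAMP was measured by HTRF competition, 1hr.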
Potency is read from the fitted curve at half-maximal effect.

Sequence of Beta-2 adrenergic receptor (Homo sapiens) (P07550 whole entry, looked up): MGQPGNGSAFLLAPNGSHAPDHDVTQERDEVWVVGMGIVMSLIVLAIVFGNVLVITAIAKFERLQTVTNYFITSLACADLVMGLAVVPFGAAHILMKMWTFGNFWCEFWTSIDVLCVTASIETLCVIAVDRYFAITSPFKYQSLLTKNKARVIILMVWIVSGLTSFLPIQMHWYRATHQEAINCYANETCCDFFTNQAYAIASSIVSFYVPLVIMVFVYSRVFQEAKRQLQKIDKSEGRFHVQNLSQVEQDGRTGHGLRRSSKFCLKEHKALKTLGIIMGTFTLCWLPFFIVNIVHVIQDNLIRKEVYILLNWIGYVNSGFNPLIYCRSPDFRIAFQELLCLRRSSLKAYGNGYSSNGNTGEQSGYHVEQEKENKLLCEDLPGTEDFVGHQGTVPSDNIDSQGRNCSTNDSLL

Row | SMILES | Potency | activation
1 | Cc1c([N+](=O)[O-])cc2c(c1[N+](=O)[O-])C(C)(C)CC2(C)C | inactive | 
2 | O=C(NC(=O)c1c(F)cccc1F)Nc1cc(Cl)c(Oc2ncc(C(F)(F)F)cc2Cl)c(Cl)c1 | inactive | 
3 | COC1CC(=C(c2cccs2)c2cccs2)C[N+](C)(C)C1 (stereo not given) | inactive | 
4 | COC(=O)N(C(=O)N1CO[C@@]2(C(=O)OC)Cc3cc(Cl)ccc3C2=N1)c1ccc(OC(F)(F)F)cc1 | inactive | 
5 | C[C@@H]1CC2=CC(=O)CC[C@@H]2[C@H]2CC[C@@]3(C)[C@@H](CC[C@]3(C)O)[C@@H]21 | inactive | 
6 | CCCCc1ccc(O)cc1 | inactive | 
7 | CN(C)c1ccc(N=Nc2ccccc2)cc1 | inactive | 
8 | BrCCCCBr | inactive | 
9 | COc1ccc2c(c1OC)C(=O)O[C@H]2[C@@H]1c2cc3c(cc2CCN1C)OCO3 | inactive | 
10 | COC(=O)C(c1ccccc1)C1CCCCN1 (stereo not given) | inactive | 
11 | CCC(OC(C)=O)C(CC(C)NC)(c1ccccc1)c1ccccc1 (stereo not given) | inactive | 
12 | CCC1COC(Cn2cncn2)(c2ccc(Cl)cc2Cl)O1 (stereo not given) | inactive | 
13 | NC1CCC(CC2CCC(N)CC2)CC1 (stereo not given) | inactive | 
14 | O=C(O)C(Br)CBr (stereo not given) | inactive | 
15 | N[C@@H]1C[C@H]1c1ccccc1 | inactive | 
16 | II | inactive | 
17 | CN/C(=N\[N+](=O)[O-])NCc1cnc(Cl)s1 | inactive | 
18 | C[C@]12CC[C@H]3[C@@H](CCC4=CC(=O)CC[C@@]43C)[C@@H]1CC[C@@H]2C(=O)O | inactive | 
19 | CC(C)[C@@H](Nc1ccc(C(F)(F)F)cc1Cl)C(=O)OC(C#N)c1cccc(Oc2ccccc2)c1 (stereo not given in full) | inactive | 
20 | O=C(Cl)c1ccc(Cl)cc1 | inactive | 
21 | O=C(N/N=C/c1ccc([N+](=O)[O-])o1)c1cc([N+](=O)[O-])cc([N+](=O)[O-])c1O | inactive | 
22 | CCC(=O)C(CCN(C)C)(c1ccccc1)c1ccccc1 | inactive | 
23 | CCN(C(C)=O)c1cccc(-c2ccnc3c(C#N)cnn23)c1 | inactive | 
24 | CC(C)NCC(O)c1ccccc1Cl (stereo not given) | 668 nM (active) | 
25 | ClC(Cl)=C(Cl)Cl | inactive | 

Row | SMILES | Potency | activation
26 | COc1cc(C=O)cc2c1[C@H](COC(N)=O)[C@]1(OC(C)=O)ON2C[C@H]2[C@@H]1N2C(C)=O | inactive | 
27 | ClCC(Cl)Cl | inactive | 
28 | CC1NCCOC1c1ccccc1 (stereo not given) | inactive | 
29 | CC/C(=N\OC/C=C/Cl)C1=C(O)CC(C2CCOCC2)CC1=O (stereo not given) | inactive | 
30 | NC(=O)C(Cl)Cl | inactive | 
31 | C=CCC1([C@H](C)CCC)C(=O)NC(=O)NC1=O | inactive | 
32 | CC(Cc1ccccc1)N(C)Cc1ccco1 (stereo not given) | inactive | 
33 | ClC=C(Cl)Cl | inactive | 
34 | [As]#[In] | inactive | 
35 | O=S1(=O)OCCO1 | inactive | 
36 | CC(=O)OCC1=C(C(=O)O)N2C(=O)[C@@H](N)[C@H]2SC1 |  | 15.1% [at 19 µM]
37 | Cc1c([N+](=O)[O-])c(C)c([N+](=O)[O-])c(C(C)(C)C)c1[N+](=O)[O-] | inactive | 
38 | O=C(NC(=O)c1cc(F)c(F)cc1Cl)Nc1cc(F)ccc1N1CCC(C(=O)O)CC1 | inactive | 
39 | COC(=O)C(C)Oc1ccc(Oc2ccc(Cl)cc2Cl)cc1 (stereo not given) | inactive | 
40 | [F][Sn]([c]1ccccc1)([c]1ccccc1)[c]1ccccc1 | inactive | 
41 | O=c1[nH]oc2c1CCNC2 | inactive | 
42 | CCN(CCO)CCn1c(Cc2ccccc2)nc2c1c(=O)n(C)c(=O)n2C | inactive | 
43 | Clc1c(Cl)c(Cl)c(Cl)c(Cl)c1Cl |  | 15.9% [at 8.39 µM]
44 | CCC(C(N)=O)N1CCCC1=O (stereo not given) | inactive | 
45 | CC(=O)CN(CC(C)=O)N=O | inactive | 
46 | CCC[CH2][Sn]([CH2]CCC)([O]C(C)=O)[O]C(C)=O | inactive | 
47 | CC1=C(C(=O)O)N2C(=O)[C@@H](N)[C@H]2SC1 |  | 0.75% [at 19 µM]
48 | O=C(OC1CCCCC1)c1ccccc1C(=O)OC1CCCCC1 | inactive | 
49 | CCCCCCCCCCCCCCCCCCn1cc[n+](C)c1 | inactive | 
50 | O=C(O)CC(Cl)C(=O)O (stereo not given) | inactive | 
